Test results as given in the supplement of paper PMC10849652.
Of roughly 8,800 targets only a part is listed; those with a hit were picked by preference. About 0.5% of all pairs of compound and target were hits.

What was measured:
Assay in all cases: log2 fold change, soluble protein after heating vs DMSO (PISA); higher = thermal stabilisation; K562 lysate, 10 uM; active = over 0.2 and 3.5 SD of the protein, either way, in both replicates (recomputed)
[1] = compound: C1=CC=C(C=C1)[C@H](COC2=CC3=C(C=C2)NC(=O)N3)NC(=O)C4=CC=CN(C4=O)CC5=CC(=C(C=C5)F)F
In short: (§1)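 Thermal stability, expressed as log-two fold change relative to solvent controls, is given from duplicates. Crude K562 extract in PBS pH 7.4 with 1 mM MgCl2, at 1 mg/mL protein, was treated with 10 μM compound for 30 min and heated in aliquots for 3 min across 48°C-58°C. After pooling, adjustment to 0.5% NP-40 at 4°C and centrifugation at 21,000xg for 90 min, supernatant protein was measured by TMTpro 16plex LC-MS/MS with channel sums equalised.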

[2] = compound: CC1=C(SC2=C1C(=N[C@H](C3=NN=C(N32)C)CC(=O)N)C4=CC=C(C=C4)Cl)C
In short: as §1

[3] = compound: CC1=C2C(=CC=C1)N=C(N(C2=O)C3=CC=CC=C3C)CN4C=NC5=C(N=CN=C54)N
In short: as §1

[4] = compound: Cc1sc2c(c1C)C(c1ccc(Cl)cc1)=N[C@@H](CC(=O)OC(C)(C)C)c1nnc(C)n1-2
In short: as §1

[5] = compound: c1ccc([C@@H]2C[C@H]2NC2CCNCC2)cc1
In short: as §1

Measured: log2 fold change

MTOR (UniProt P42345)
inactive: [1] -0.022 | [2] 0.004 | [3] 0.013 | [4] 0.014 | [5] 0.029

OSGEP (UniProt Q9NPF4)
inactive: [1] -0.007 | [2] 0.031 | [3] 0.036 | [4] 0.063 | [5] 0.011

NFATC2IP (UniProt Q8NCF5)
inactive: [1] 0.012 | [2] -0.01 | [3] 0.009 | [4] 0.138 | [5] 0.049

NNMT (UniProt P40261)
inactive: [1] 0.003 | [2] 0.05 | [3] 0.027 | [4] -0.011 | [5] -0.027

PAFAH1B3 (UniProt Q15102)
inactive: [1] 0 | [2] 0.042 | [3] 0.045 | [4] 0.047 | [5] 0.014

NUP188 (UniProt Q5SRE5)
inactive: [1] -0.044 | [2] -0.009 | [3] 0 | [4] -0.001 | [5] 0.016

PARP14 (UniProt Q460N5)
inactive: [1] 0.021 | [2] -0.003 | [3] 0.063 | [4] -0.028 | [5] -0.045

ORC5 (UniProt O43913)
inactive: [1] -0.037 | [2] -0.022 | [3] 0.029 | [4] 0.003 | [5] 0.021

PARG (UniProt Q86W56)
Sequence of UniProt Q86W56 (Q86W56 whole entry, looked up): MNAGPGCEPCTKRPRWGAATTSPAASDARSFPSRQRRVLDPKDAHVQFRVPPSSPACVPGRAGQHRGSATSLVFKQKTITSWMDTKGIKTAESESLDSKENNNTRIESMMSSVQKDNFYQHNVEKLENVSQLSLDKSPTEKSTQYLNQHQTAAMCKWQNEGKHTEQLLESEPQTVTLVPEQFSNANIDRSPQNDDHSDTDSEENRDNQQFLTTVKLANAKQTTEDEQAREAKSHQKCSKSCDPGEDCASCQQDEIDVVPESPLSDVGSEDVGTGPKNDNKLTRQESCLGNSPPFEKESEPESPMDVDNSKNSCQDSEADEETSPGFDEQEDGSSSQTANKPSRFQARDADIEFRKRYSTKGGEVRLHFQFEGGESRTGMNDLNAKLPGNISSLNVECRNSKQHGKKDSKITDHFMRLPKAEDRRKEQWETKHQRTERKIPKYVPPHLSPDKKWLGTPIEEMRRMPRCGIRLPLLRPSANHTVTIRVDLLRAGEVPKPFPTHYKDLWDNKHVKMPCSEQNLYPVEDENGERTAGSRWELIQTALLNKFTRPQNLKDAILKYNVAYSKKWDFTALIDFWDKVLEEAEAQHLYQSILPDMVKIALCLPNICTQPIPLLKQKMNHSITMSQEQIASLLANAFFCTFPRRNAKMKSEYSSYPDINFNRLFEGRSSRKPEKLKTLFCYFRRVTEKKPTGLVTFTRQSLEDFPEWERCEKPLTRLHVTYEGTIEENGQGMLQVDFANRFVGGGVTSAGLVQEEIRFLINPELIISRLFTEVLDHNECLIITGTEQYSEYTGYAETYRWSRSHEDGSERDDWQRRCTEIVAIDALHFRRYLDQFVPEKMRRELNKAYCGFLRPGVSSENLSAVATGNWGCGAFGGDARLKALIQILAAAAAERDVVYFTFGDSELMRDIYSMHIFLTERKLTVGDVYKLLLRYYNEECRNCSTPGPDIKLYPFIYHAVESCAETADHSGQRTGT
inactive: [1] -0.011 | [2] -0.006 | [3] -0.005 | [4] -0.004 | [5] 0.091

NSA2 (UniProt O95478)
inactive: [1] 0.111 | [2] -0.135 | [3] -0.018 | [4] -0.042 | [5] 0.122

NUDT4 isoform 2 (UniProt Q9NZJ9)
inactive: [1] 0.009 | [2] -0.011 | [3] 0.01 | [4] 0.067 | [5] -0.026

OARD1 (UniProt Q9Y530)
Sequence of UniProt Q9Y530 (Q9Y530 whole entry, looked up): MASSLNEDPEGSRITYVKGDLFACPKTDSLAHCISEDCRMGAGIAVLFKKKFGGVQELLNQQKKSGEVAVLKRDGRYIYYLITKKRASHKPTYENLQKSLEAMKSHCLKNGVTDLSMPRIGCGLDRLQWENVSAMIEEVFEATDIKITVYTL
inactive: [1] -0.005 | [2] -0.014 | [3] 0.035 | [4] 0.044 | [5] -0.005

MTMR6 (UniProt Q9Y217)
inactive: [1] 0.015 | [2] 0.01 | [3] 0.006 | [4] -0.065 | [5] 0.062

OTUD7B (UniProt Q6GQQ9)
Sequence of UniProt Q6GQQ9 (Q6GQQ9 whole entry, looked up): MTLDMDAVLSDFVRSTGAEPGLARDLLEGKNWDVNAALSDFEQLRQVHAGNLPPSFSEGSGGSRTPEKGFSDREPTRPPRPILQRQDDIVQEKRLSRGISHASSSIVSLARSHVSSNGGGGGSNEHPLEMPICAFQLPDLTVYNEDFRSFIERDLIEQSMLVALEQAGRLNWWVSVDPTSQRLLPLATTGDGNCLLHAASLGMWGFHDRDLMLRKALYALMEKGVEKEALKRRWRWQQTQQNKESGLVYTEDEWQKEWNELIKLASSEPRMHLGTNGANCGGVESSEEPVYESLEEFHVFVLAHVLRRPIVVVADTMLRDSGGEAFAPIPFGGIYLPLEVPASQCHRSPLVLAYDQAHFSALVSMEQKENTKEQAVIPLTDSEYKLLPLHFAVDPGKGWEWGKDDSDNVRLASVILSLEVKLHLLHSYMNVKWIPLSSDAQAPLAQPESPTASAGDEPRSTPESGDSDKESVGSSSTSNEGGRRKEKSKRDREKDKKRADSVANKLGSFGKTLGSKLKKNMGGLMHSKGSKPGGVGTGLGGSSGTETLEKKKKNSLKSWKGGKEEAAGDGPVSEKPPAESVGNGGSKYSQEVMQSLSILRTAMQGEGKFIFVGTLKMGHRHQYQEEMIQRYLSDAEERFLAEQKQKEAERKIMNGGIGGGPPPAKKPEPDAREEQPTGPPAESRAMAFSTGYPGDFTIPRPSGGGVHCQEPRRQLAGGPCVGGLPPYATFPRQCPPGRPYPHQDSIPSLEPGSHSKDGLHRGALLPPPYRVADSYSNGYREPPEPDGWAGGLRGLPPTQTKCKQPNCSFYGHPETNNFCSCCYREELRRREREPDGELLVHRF
inactive: [1] -0.004 | [2] 0 | [3] -0.001 | [4] -0.02 | [5] 0.035

OSBP2 (UniProt Q969R2)
inactive: [1] 0.021 | [2] 0.046 | [3] 0.019 | [4] -0.095 | [5] -0.439

NR2C2 isoform 2 (UniProt P49116)
inactive: [1] -0.078 | [2] -0.08 | [3] -0.04 | [4] 0.243 | [5] 0.047

NEXN (UniProt Q0ZGT2)
inactive: [1] -0.31 | [2] 0.335 | [3] 0.271 | [4] -0.083 | [5] -0.22

NOA1 (UniProt Q8NC60)
inactive: [1] -0.087 | [2] 0.099 | [3] 0.023 | [4] -0.014 | [5] -0.07

NARF (UniProt Q9UHQ1)
inactive: [1] -0.023 | [2] -0.005 | [3] 0.017 | [4] -0.019 | [5] 0

PBK (UniProt Q96KB5)
Sequence of UniProt Q96KB5 (Q96KB5 whole entry, looked up): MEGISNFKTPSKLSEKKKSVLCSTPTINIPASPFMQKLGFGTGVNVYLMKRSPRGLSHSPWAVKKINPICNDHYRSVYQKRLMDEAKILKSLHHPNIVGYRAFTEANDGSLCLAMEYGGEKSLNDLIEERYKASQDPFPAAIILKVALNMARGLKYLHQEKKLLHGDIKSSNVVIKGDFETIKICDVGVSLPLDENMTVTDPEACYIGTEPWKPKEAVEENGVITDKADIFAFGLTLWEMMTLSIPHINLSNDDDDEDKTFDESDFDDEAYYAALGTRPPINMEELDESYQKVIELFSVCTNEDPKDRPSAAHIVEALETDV
inactive: [1] -0.002 | [2] 0.006 | [3] 0.006 | [4] 0.023 | [5] 0.029

NT5DC2 isoform 2 (UniProt Q9H857)
inactive: [1] 0.021 | [2] -0.026 | [3] 0.009 | [4] 0.051 | [5] -0.022

NELFCD (UniProt Q8IXH7)
inactive: [1] -0.035 | [2] 0.023 | [3] 0.018 | [4] 0.003 | [5] 0.025

NIT2 (UniProt Q9NQR4)
inactive: [1] -0.033 | [2] 0.017 | [3] 0.027 | [4] -0.007 | [5] 0.058

NUB1 (UniProt Q9Y5A7)
Sequence of UniProt Q9Y5A7 (Q9Y5A7 whole entry, looked up): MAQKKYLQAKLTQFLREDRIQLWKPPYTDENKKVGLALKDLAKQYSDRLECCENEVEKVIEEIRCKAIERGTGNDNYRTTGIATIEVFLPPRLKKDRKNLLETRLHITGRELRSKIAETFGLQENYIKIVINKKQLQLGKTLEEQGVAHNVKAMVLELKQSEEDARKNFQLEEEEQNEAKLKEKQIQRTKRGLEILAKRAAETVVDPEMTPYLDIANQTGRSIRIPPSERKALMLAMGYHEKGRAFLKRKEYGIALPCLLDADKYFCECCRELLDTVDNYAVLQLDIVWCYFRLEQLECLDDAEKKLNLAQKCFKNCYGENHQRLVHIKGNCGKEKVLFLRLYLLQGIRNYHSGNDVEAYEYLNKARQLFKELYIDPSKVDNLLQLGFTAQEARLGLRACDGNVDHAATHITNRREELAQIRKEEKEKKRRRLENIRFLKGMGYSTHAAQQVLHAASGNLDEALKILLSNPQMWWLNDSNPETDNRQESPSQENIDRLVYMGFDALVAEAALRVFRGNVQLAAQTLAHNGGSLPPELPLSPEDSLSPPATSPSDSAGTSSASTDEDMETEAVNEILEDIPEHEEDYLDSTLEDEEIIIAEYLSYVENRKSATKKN
inactive: [1] -0.011 | [2] 0.029 | [3] 0.025 | [4] 0.013 | [5] 0.039

PAGE4 (UniProt O60829)
inactive: [1] 0.024 | [2] -0.11 | [4] -0.143 | [5] 0.118

MYBL2 (UniProt P10244)
active: [5] 0.326
inactive: [3] -0.01 | [4] 0.047

PARD3B (UniProt Q8TEW8)
inactive: [4] 0.138 | [5] -0.085

NR2F2 (UniProt P24468)
inactive: [1] -0.082 | [2] -0.117 | [4] -0.008 | [5] 0.082

MT-ATP8 (UniProt P03928)
Sequence of UniProt P03928 (P03928 whole entry, looked up): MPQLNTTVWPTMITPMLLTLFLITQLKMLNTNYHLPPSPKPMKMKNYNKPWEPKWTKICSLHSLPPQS
inactive: [1] -0.057 | [2] 0.052 | [3] 0.082 | [5] 0.104

NPLOC4 isoform 2 (UniProt Q8TAT6)
inactive: [1] 0.035 | [2] 0.017 | [3] 0.025 | [4] -0.012 | [5] -0.064

MTA3 (UniProt Q9BTC8)
inactive: [1] -0.006 | [2] -0.047 | [3] 0.002 | [4] 0.014 | [5] -0.001

NSUN7 (UniProt Q8NE18)
inactive: [1] -0.144 | [2] -0.046 | [3] 0.06 | [5] -0.081

MXRA7 (UniProt P84157)
Sequence of UniProt P84157 (P84157 whole entry, looked up): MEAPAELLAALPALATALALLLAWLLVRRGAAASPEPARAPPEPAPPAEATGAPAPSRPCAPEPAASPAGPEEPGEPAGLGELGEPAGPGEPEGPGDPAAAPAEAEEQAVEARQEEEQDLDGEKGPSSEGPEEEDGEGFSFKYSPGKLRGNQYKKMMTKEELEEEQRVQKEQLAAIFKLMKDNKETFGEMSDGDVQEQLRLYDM
inactive: [3] -0.05 | [4] -0.106 | [5] -0.062

OSBP (UniProt P22059)
inactive: [1] 0.007 | [2] 0.048 | [3] 0.036 | [4] -0.009 | [5] 0.039

NUDT6 (UniProt P53370)
inactive: [3] -0.222 | [4] 0.009

NUMBL (UniProt Q9Y6R0)
Sequence of UniProt Q9Y6R0 (Q9Y6R0 whole entry, looked up): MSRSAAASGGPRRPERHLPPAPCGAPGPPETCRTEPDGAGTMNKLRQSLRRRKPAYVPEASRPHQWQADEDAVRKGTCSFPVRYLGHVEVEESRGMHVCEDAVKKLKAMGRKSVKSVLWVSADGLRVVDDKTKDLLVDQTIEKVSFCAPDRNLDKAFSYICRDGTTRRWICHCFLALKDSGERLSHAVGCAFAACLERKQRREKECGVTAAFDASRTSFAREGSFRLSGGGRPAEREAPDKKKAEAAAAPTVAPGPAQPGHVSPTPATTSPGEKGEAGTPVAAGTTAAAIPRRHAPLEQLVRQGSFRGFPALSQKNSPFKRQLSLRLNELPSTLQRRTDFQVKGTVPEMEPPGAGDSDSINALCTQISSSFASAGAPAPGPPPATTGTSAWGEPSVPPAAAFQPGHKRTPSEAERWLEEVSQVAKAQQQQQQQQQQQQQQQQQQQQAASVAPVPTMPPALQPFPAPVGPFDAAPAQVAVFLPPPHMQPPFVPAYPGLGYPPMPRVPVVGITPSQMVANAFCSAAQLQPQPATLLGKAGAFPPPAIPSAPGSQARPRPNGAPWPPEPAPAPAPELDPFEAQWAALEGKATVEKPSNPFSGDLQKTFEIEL
inactive: [1] -0.047 | [2] 0.038 | [3] 0.039 | [4] -0.096 | [5] -0.012

PAXBP1 (UniProt Q9Y5B6)
Sequence of UniProt Q9Y5B6 (Q9Y5B6 whole entry, looked up): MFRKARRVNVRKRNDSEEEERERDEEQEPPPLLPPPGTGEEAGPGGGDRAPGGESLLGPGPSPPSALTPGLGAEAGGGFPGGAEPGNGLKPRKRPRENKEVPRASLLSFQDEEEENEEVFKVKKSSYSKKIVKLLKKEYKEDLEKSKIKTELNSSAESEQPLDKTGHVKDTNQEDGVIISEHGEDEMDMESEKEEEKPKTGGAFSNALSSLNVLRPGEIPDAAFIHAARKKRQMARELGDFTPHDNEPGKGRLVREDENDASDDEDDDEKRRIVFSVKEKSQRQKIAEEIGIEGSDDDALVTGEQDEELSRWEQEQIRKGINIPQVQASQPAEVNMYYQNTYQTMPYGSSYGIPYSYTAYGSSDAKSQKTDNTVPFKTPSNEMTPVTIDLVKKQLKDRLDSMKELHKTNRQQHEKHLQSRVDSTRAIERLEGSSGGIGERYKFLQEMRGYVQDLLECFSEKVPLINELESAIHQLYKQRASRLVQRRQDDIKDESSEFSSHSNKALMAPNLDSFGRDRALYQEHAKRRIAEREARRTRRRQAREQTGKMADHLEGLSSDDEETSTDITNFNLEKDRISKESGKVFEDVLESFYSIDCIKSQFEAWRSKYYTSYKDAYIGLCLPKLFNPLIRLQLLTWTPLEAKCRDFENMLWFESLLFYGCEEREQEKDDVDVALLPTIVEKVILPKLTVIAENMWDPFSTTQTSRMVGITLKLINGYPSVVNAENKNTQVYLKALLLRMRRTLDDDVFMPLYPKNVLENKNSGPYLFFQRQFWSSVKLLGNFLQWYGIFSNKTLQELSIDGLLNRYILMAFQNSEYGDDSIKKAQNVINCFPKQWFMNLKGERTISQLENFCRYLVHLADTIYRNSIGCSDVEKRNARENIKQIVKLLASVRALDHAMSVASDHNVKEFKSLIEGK
inactive: [1] -0.004 | [2] -0.026 | [3] 0.026 | [4] 0.057 | [5] 0.001

NOCT (UniProt Q9UK39)
inactive: [4] 0.021

NSL1 (UniProt Q96IY1)
Sequence of UniProt Q96IY1 (Q96IY1 whole entry, looked up): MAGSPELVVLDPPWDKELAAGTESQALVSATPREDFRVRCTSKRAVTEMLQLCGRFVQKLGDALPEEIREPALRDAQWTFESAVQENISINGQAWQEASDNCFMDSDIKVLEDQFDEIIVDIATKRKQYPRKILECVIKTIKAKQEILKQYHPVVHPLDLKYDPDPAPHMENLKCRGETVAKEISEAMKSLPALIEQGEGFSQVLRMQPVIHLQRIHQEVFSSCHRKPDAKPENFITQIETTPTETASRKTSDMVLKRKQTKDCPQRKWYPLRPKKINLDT
inactive: [1] 0.028 | [2] 0.012 | [3] -0.001 | [4] 0.053 | [5] -0.014

NPLOC4 (UniProt I3L3I1)
inactive: [1] -0.041 | [2] 0.2 | [4] -0.101

MYLK (UniProt Q15746)
inactive: [1] -0.038 | [2] -0.161 | [3] -0.008 | [5] 0.123
